Most compounds without a hit are left out; they make up all but 8.1% or so of the library.
ELG1 repair inh: ELG1-dependent DNA repair inhibition. HEK293T ELG1-luciferase reporter, luminescence, 16 h; DNA damage induced by 5-fluorouridine. 330,000 tested, 2.3% active. Potency, µM (highest dose often 46.1 µM), inactives show top-dose activity change, negative = inhibition, actives largely listed as inhibitors; also: % is scaled to controls: 0 for no effect and ±100 for the full control effect; nearly all actives have a fitted effect of over 55% in size
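Reporter activity after DNA damage by 5-fluorouridine is monitored. Compound-treated cells incubate 16 hr at 37 °C, then ONE-Glo is added for 30 min before luminescence reading.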
SW480 rereplic: induces DNA re-replication in SW480 colon adenocarcinoma cells. SW480 DNA re-replication, Hoechst DNA content imaging, 48 h. Potency, µM (titrated, usually from 46.1 µM), without a hit: top-dose re-replication activation, hits mostly activators. 340,000 tested, 1.8% active. AID 624297; also: % of control where 0% means no effect; nearly all actives have a fitted effect of over 55% in size
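DNA re-replication was detected as more nuclei of elevated Hoechst intensity after 48 hr exposure to compound (23 nL pinned per well of 250 cells).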
KB-3-1 tox: kills parental KB-3-1 adenocarcinoma cells | 400,000 tested, 1.4% active | KB-3-1 viability, CellTiter-Glo ATP luminescence, 72 h | Potency, µM (top dose mostly 46.1 µM), most hits filed as cytotoxic; also: % is scaled to controls: 0 for no effect and ±100 for the full control effect; nearly all actives have a fitted effect of over 60% in size
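Cytotoxicity in the drug-sensitive parental line KB-3-1 was scored as loss of CellTiter-Glo luminescence following 72 h incubation with compound. Values come from curve fitting of normalized concentration-response data.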
MCF10A rereplic: inducers of DNA re-replication in MCF 10A breast cells; MCF 10A DNA re-replication, Hoechst nuclear intensity, 48 h; Potency, µM (titrated, usually from 46.1 µM), for the others: at the top dose activity, positive = re-replication, actives largely listed as activators; 350,000 tested, 2.9% active; AID 624296; also: % of control where 0% means no effect; nearly all actives have a fitted effect of over 50% in size
KB-V1 cytotox: kills drug-selected multidrug resistant KB-V1 cells. 400,000 tested, 3.4% active. Potency, µM (series often up to 46.1 µM), usual class: cytotoxic. KB-V1 MDR cells viability, CellTiter-Glo, 72 h. AID 1347076; also: % is scaled to controls: 0 for no effect and ±100 for the full control effect; nearly all actives have a fitted effect of over 60% in size
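KB-V1 MDR subline cells in DMEM (phenol-red free, 10% FBS) exposed to compounds in qHTS concentration series for 72 h at 37 degrees C. Viability read by CellTiter-Glo luminescence; concentration-effect curves fitted after normalization and correction.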
An asterisk follows results filed as active; i = inactive; ? = inconclusive; / = no result given; [ ] = another dose, or the depositor's remark. Calls follow the shape of the dose curve; as a rule, active = well fitted curve in the direction sought with a large enough effect; inconclusive = small, poorly fitted or top-dose-only effect, or another doubt; inactive = no such curve, though single readings can be large; an effect the other way counts as inactive or inconclusive. Potency is read from the fitted curve at half-maximal effect.

SMILES | ELG1 repair inh | SW480 rereplic | KB-3-1 tox | MCF10A rereplic | KB-V1 cytotox
COc1ccc(S(=O)(=O)N2CCOC23CCN(S(C)(=O)=O)CC3)cc1 | -1% | 5.2µM* | i | 14% | i
CN(C)S(=O)(=O)c1cccc(NC(=O)c2cccc(NS(=O)(=O)c3ccccc3)c2)c1 | -47% | -2% | 12µM* | 20% | ?
COC(=O)C1CCN(C(=O)COc2ccc(S(=O)(=O)N3CCOCC3)cc2Cl)CC1 | 3% | -6% | i | 2% | i
CCOc1ccc(CCNC(=O)c2cnc(C)cn2)cc1OCC | 2% | -9% | i | 12% | i
Cc1nc(-c2cccnc2)sc1C(=O)Nc1ccc(Cl)cc1 | -18% | -8% | i | 10% | 18µM*
O=C1OCC2=C1C(c1cccc(Cl)c1)CC(=O)N2c1ccc(C(F)(F)F)cc1 (stereo not given) | / | / | i | / | i
Clc1cccc(-c2nnc3sc(-c4ccc5c(c4)OCO5)nn23)c1 | 6% | / | / | / | /
CCOc1ccc2[nH]c(=O)c(CN(Cc3cccs3)Cc3nnnn3C(C)(C)CC)cc2c1 | ? | 18% | i | -2% | 18µM*
COc1ccc(/C=N/NC(=O)Nc2cccc3nsnc23)c(OC)c1 | -4% | ? | i | ? | i
CN(CCc1ccccc1)C(=O)c1cccc(NC(=O)Cc2cccc([N+](=O)[O-])c2)c1 | 23µM* | -3% | i | 6% | i
c1nc(NCCCN2CCOCC2)c2cc(-c3ccc4c(c3)OCO4)ccc2n1 | / | / | i | / | i
N=c1n(CC(=O)c2ccc(Br)cc2)c2ccccc2n1Cc1ccccc1 | ? | -3% | ? | 12% | ?
COc1ccc(N=c2scc(-c3ccc(S(=O)(=O)N4CCOCC4)cc3)n2CCCO)cc1 | 15µM* | / | / | / | /
COc1ccc(-c2ccc(N3C(c4cc(OC)cc(OC)c4)=Cc4ccc(OC)cc4C3CC(C)=O)cc2)cc1 (stereo not given) | / | / | ? | / | i
Cc1ccc2nc(-c3ccc(F)cc3)c(CC3CCCCC3)n2c1 | / | / | i | / | ?
CCn1c(=O)c2[nH]c(Cl)nc2n(CC)c1=O | / | / | i | / | ?
CCCCCC(=O)N1C[C@@H](O)[C@H](n2cc(COC(=O)c3ccccc3)nn2)C[C@@H]1c1ccc(OC)cc1 | / | / | i | / | i
CCCNC(=O)CN1CCN(S(=O)(=O)c2ccc(Br)s2)CC1 | -1% | -6% | i | 14% | ?
Cc1ccccc1-n1c(SCC(=O)c2cc(C)n(C)c2C)nnc1-c1ccncc1 | 11µM* | 4% | i | 14% | i
CC(=O)Nc1cccc(-c2ccnc3c2CC(C(=O)Nc2ccc(C(C)C)cc2)O3)c1 (stereo not given) | / | / | i | / | ?
Cc1cc(C(=O)COC(=O)/C=C/c2ccco2)c(C)n1C | ? | -20% | ? | -23% | i
O=C(Nc1cccc(S(=O)(=O)N2CCCC2)c1)c1ccc(Cl)nc1 | 9.2µM* | 18µM* | ? | ? | ?
CCCc1cc(=O)[nH]c(SCC(=O)Nc2sc(C(N)=O)c(C)c2C(=O)OCCOC)n1 | ? | 11% | 8.2µM* | -5% | ?
CC(Sc1nn(-c2ccc(F)cc2)c(=S)s1)C(=O)c1c(N)n(C)c(=O)n(C)c1=O (stereo not given) | 3% | -6% | ? | 29% | 6.5µM*
Cc1nc(N)nc(Nc2ccc(Cl)cc2)c1Br | ? | -1% | ? | 0% | 21µM*
SMILES | ELG1 repair inh | SW480 rereplic | KB-3-1 tox | MCF10A rereplic | KB-V1 cytotox
Cc1ccc2[nH]c(=O)c(CN(Cc3ccco3)C(=O)c3ccncc3)cc2c1 | ? | ? | 12µM* | ? | ?
O=C1C=CC(=Nc2cccc3c2C(=O)c2ccccc2-3)O1 | / | 23µM* | ? | ? | i
CCN(Cc1ccc2c(c1)OCCO2)C(=O)CSc1nc(C)nc2sc(C)c(C)c12 | 13µM* | -29% | i | ? | i
O=C(O)COc1ccccc1/C=C1\SC(=O)N(Cc2ccc(F)cc2)C1=O | 1% | -8% | i | 4.6µM* | i
CCCOC1(C(F)(F)F)NC(=O)N(c2ccc(Cl)cc2)C1=O (stereo not given) | / | / | i | / | i
C/C(=N\Nc1cc(-c2ccccc2)nc(-c2ccccc2)n1)c1ccc(O)c(C)c1 | ? | ? | i | 7.3µM* | ?
[O-]/[N+](=C\c1ccco1)c1ccc(Cl)cc1 | ? | -7% | i | 7% | i
COc1ccc(COC(=O)c2ccc(S(=O)(=O)N3CCC(C)CC3)cc2)cc1 | 12% | -7% | ? | 16µM* | i
Cc1ccccc1CN(C)CCS(=O)(=O)c1cc(Cl)ccc1Cl | 12% | 18µM* | ? | 9.2µM* | ?
Nc1ccc(/C=C/c2nc3ccccc3s2)cc1 | / | / | i | / | ?
Cc1cc(C)n(Cc2ccc(NC(=O)c3nn(C)cc3[N+](=O)[O-])cc2)n1 | ? | 2.9µM* | i | 2.3µM* | ?
COc1ccccc1OCc1ccc(C(=O)Nc2ccncc2)o1 | ? | -14% | 23µM* | 3% | ?
Cc1ccc(NC(=O)[C@H](Cc2ccccc2)NC(=O)[C@@H]2Cc3ccccc3CN2)c(C)c1 | 1% | -7% | i | 2% | i
CCOC(=O)c1cc(NC(=O)c2ccc(C)cc2)c(=O)n2c1oc1ccccc12 | / | / | i | / | i
O=C(c1ccc(CS(=O)c2cccc(Cl)c2)o1)N1CCOCC1 (stereo not given) | 16% | 2% | i | 3% | i
Cc1ccc2nc(-c3ccc(-c4cccc(Cl)c4)cc3)c(NCc3ccccc3)n2c1 | 4% | 0.33µM* | i | ? | i
Cc1cccc(N2CCN(C(=O)c3ccc4nc(-c5ccco5)c(-c5ccco5)nc4c3)CC2C)c1 (stereo not given) | ? | ? | ? | 12µM* | i
CC(=O)Nc1cncc(-c2ccccc2N(C)C)n1 | / | / | i | / | i
CCC(CC)c1nnc(NC(=O)c2cccc(S(=O)(=O)N3CCc4ccccc43)c2)s1 | -9% | ? | i | 4.6µM* | 15µM*
CCOC(=O)c1ccc(NC(=O)CC(=O)Nc2ccc3nc4n(c(=O)c3c2)CCCCC4)cc1 | / | / | i | / | i
CCOC(=O)c1nnn(-c2ccc([N+](=O)[O-])cc2[N+](=O)[O-])c1C | -7% | 7.3µM* | 23µM* | ? | i
COCCN(CC1CCCN(C2Cc3ccccc3C2)C1)C(=O)c1cccc(C)c1 (stereo not given) | 7% | 0% | ? | 1% | i
